Laboratory results published in PubChem BioAssay.
Active and inactive are the calls of the source.

Experiments:
Albumin (Bos taurus) = Albumin (Bos taurus) (UniProt P02769); assay: compounds binding labelled BSA control protein – biochemical, small-molecule microarray, Alexa647 label, 635/667 nm fluorescence, artefact control for SMM control protein annotation, profiling panel (AID 1118); conditions: BSA-A647 binding, fluorescence 635 nm, higher = more signal;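 also: score merges 667 nm emission intensity and signal-to-noise per printed compound spot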
[1] = probe aXIP binding to arrayed compounds – biochemical, NeuroSMM set, 635/667 nm fluorescence, primary screen (AID 1119); conditions: small-molecule microarray, higher = more signal, called active from +8 up or from −8 down;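 also: probe is the protein aXip251-270 applied at 1 µg/mL to compound-printed slides; binding of probe to printed compounds measured as 667 nm fluorescence plus signal to noise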
[2] = probe aNOTCH3 binding on compound microarray – biochemical, small-molecule microarray, 635/667 nm fluorescence, primary screen (AID 1120); conditions: higher = more signal;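 also: probe is a biotin-tagged antibody raised against NOTCH3 rather than NOTCH3 protein; score merges spot fluorescence near 667 nm with spot signal to noise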
[3] = probe aNOTCH2 binding on compound microarray – biochemical, small-molecule microarray, 635/667 nm fluorescence, primary screen (AID 1121); conditions: higher = more signal;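 also: score merges feature fluorescence read at 667 nm with its signal to noise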
[4] = target: Carbonic anhydrase 2 (Homo sapiens) (UniProt P00918); assay: compounds binding carbonic anhydrase 2 – biochemical, small-molecule microarray, Alexa647-labelled CAII, profiling panel (AID 1122); conditions: CAII-A647 binding fluorescence, higher = more signal
[5] = COS7 lysate on small-molecule microarray, probe aHis, 635 nm (AID 1123); conditions: COS7 cell lysate, fluorescence, higher = more signal;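 also: z-score combines 667nm fluorescence intensity with signal-to-noise per printed compound spot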
[6] = probe aLAP1 signal on lysate-treated microarray – cell lysate, small-molecule microarray, COS7 lysate, primary screen (AID 1124); conditions: probe aLAP1, fluorescence, higher = more signal;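 also: lysate comes from COS7 cells expressing LAP1 and is applied at 0.3 µg/mL; score merges spot fluorescence near 667 nm with signal-to-noise over triplicate slides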
Sam68 (KHDRBS1) = assay: compounds binding KHDRBS1 protein – biochemical, small-molecule microarray, 635 nm fluorescence, primary screen (AID 1125); conditions: higher = more signal;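 also: score merges 667 nm channel intensity with signal to noise over triplicate slides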
[7] = system: Chordin-like protein 2 (CHRDL2); assay: compounds binding chordin-like 2 – biochemical, small-molecule microarray, 635 nm fluorescence, primary screen (AID 1126); conditions: fluorescence 635 nm, higher = more signal;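 also: printed compound slides probed with Chrdl2 protein at 4 µg/mL for 1 h at 4 C; score merges 667 nm emission intensity with signal to noise over three replicate slides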
[8] = target: Concanavalin-A (Canavalia ensiformis) (UniProt P02866); assay: compounds binding concanavalin A lectin – biochemical, small-molecule microarray, Alexa647 label, 635 nm, artefact control for SMM control protein annotation, primary screen (AID 1127); conditions: ConA-A647 binding fluorescence, higher = more signal;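 also: z combines 667 nm emission intensity with signal-to-noise across three replicate slides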
[9] = compounds binding Alexa647 anti-His antibody – biochemical, small-molecule microarray, 635 nm fluorescence, artefact control for SMM control protein annotation, primary screen (AID 1128); conditions: higher = more signal;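 also: score merges feature fluorescence with signal-to-noise for each printed compound spot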
[10] = system: Human papillomavirus type 1a E7 protein (residues 1-88); assay: HPV1a E7 small-molecule binders, primary screen, biochemical, small-molecule microarray, residues 1-88, 635 nm (AID 1129); conditions: small-molecule microarray binding, fluorescence 635 nm; higher = more signal
[11] = target: Focal adhesion kinase 1 (Homo sapiens) (UniProt Q05397); assay: PTK2 protein binding on printed compound slides – biochemical, small-molecule microarray, 635/667 nm fluorescence, BSA, DTT, primary screen (AID 1130); conditions: 635 nm fluorescence, higher = more signal;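 also: composite of spot emission at 667 nm and signal to noise over triplicate slides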
[12] = system: Fibrinogen (Alexa647-labelled); assay: Alexa647-fibrinogen binding to printed small molecules – biochemical, small-molecule microarray, 635/667 nm fluorescence, artefact control for SMM control-protein annotation, profiling panel (AID 1131); conditions: fibrinogen-A647 binding fluorescence, higher = more signal;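 also: z-score merges 667 nm fluorescence with per-spot signal-to-noise over triplicate slides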
[13] = target: Follistatin (Homo sapiens) (UniProt P19883); assay: FST protein binding to printed compounds – biochemical, small-molecule microarray, 635/667 nm fluorescence, primary screen (AID 1132); conditions: 635 nm fluorescence, higher = more signal
[14] = target: Fibroblast growth factor 2 (Homo sapiens) (UniProt P09038); assay: basic fibroblast growth factor binding to printed compounds – biochemical, small-molecule microarray, 635/667 nm fluorescence, primary screen (AID 1133); conditions: FGF2, fluorescence 635/667, higher = more signal
[15] = JC-1 mitochondrial potential readout, lung cancer cells – cell-based, A549, JC-1 fluorescence, basal, 24 h, 100 nL, profiling panel (AID 1138); conditions: higher = more signal;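 also: A549 lung adenocarcinoma cells under basal conditions with no added stimulus; test concentration not given here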
Lefty1 = Lefty1 protein binding to printed compounds – biochemical, small-molecule microarray, 635/667 nm fluorescence, primary screen (AID 1139); conditions: fluorescence 635/667, higher = more signal
[16] = system: wheat germ agglutinin (Triticum aestivum), Alexa647-labelled; assay: Alexa647-WGA lectin binding to printed small molecules – biochemical, small-molecule microarray, 635/667 nm fluorescence, artefact control for SMM control-protein annotation, profiling panel (AID 1140); conditions: WGA-A647 binding, 635 nm fluorescence, higher = more signal;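 also: score merges 667 nm feature emission with signal to noise over triplicate slides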
[17] = target: Luciferin 4-monooxygenase (Photinus pyralis) (UniProt P08659); assay: inhibition of purified Photinus pyralis luciferase – biochemical, luminescence, purified enzyme, 2006 set, primary screen (AID 1141); conditions: purified firefly luciferase, SteadyGlo luminescence, 30 min; higher = more signal, called active from +8 up or from −8 down;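 also: cell-free assay with purified firefly luciferase at 100 ng per well in PBS; test concentration not given here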
Chain of Luciferin 4-monooxygenase (Photinus pyralis) (P08659 whole entry, looked up): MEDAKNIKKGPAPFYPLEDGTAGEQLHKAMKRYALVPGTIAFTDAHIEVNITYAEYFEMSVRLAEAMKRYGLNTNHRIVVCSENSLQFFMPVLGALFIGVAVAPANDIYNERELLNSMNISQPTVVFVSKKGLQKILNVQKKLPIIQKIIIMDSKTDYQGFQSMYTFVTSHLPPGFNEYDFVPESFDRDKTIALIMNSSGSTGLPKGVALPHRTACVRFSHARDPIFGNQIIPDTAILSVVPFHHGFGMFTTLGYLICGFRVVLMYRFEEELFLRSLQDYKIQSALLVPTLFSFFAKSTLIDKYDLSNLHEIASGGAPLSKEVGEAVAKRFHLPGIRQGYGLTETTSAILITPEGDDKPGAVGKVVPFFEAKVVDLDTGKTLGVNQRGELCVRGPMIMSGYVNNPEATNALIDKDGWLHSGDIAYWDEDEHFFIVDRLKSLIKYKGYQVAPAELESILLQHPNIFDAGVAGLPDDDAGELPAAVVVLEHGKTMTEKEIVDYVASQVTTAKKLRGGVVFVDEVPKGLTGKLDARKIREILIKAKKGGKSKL

Chain of Focal adhesion kinase 1 (Homo sapiens) (Q05397 whole entry, looked up): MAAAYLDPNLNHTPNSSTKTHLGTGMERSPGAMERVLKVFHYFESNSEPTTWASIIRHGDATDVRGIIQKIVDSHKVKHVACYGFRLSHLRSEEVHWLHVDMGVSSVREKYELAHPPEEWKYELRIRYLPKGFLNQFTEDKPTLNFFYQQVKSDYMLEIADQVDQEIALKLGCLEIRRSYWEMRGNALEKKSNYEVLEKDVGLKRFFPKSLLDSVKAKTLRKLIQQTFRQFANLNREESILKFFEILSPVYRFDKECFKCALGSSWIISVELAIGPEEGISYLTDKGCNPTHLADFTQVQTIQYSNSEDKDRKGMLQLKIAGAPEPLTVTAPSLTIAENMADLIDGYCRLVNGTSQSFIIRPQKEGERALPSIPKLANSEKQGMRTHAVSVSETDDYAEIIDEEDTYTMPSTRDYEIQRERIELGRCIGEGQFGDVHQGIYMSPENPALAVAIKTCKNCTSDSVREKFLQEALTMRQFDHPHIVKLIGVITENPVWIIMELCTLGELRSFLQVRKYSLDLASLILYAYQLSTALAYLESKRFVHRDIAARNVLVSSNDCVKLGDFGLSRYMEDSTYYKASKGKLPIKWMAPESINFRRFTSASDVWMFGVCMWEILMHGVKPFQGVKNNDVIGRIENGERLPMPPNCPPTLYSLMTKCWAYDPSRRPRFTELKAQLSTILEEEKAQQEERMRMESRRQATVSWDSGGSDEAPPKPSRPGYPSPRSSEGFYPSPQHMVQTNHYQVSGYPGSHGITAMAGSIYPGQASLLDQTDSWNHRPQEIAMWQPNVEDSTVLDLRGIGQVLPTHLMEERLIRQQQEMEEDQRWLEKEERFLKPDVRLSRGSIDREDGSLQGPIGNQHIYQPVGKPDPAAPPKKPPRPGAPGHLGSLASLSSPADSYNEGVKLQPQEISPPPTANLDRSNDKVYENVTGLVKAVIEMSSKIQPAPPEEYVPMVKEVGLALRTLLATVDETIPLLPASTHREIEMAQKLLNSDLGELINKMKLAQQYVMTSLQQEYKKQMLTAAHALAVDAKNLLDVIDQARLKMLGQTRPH
Chain of Concanavalin-A (Canavalia ensiformis) (P02866 whole entry, looked up): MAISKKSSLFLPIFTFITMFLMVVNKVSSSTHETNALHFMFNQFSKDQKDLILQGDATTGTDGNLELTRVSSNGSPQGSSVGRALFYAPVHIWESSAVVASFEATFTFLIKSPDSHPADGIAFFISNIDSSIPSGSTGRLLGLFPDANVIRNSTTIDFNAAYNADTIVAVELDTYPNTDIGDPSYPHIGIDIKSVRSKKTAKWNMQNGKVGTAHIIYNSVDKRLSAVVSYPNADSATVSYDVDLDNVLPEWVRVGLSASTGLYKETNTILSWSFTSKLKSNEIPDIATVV
Chain of Follistatin (Homo sapiens) (P19883 whole entry, looked up): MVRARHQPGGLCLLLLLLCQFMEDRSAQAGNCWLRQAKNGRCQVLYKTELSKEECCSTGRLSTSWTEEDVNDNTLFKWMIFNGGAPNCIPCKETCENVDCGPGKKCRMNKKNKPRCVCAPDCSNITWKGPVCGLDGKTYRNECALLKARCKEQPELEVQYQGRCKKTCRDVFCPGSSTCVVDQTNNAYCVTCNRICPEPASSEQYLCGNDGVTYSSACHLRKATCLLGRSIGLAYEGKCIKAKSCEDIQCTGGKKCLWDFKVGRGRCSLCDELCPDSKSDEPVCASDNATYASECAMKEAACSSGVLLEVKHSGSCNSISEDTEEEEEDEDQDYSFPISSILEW
Chain of Albumin (Bos taurus) (P02769 whole entry, looked up): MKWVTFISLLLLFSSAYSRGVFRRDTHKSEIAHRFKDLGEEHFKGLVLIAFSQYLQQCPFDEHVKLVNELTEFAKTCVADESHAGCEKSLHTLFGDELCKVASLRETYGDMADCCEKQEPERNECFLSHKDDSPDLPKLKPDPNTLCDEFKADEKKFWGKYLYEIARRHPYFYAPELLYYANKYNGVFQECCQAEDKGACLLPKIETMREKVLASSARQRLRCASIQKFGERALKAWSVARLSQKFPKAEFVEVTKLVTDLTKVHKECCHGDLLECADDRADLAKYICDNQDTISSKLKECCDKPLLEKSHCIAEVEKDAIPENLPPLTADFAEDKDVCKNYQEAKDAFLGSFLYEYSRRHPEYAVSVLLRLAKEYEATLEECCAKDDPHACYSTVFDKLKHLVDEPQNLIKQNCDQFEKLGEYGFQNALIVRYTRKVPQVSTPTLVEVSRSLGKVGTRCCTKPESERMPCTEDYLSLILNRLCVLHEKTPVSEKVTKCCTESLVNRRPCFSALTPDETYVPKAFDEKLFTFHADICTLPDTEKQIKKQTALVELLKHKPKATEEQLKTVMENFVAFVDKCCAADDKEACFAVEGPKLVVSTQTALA
Chain of Fibroblast growth factor 2 (Homo sapiens) (P09038 whole entry, looked up): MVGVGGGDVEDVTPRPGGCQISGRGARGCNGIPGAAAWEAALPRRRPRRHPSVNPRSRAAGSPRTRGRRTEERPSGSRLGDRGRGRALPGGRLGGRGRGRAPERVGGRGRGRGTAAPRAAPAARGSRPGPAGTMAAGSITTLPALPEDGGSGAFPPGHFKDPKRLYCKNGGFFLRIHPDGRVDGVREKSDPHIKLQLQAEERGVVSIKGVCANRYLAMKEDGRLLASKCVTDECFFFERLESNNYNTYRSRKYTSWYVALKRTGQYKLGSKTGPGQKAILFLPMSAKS

| Compound | composite z-score (Albumin (Bos taurus)) | composite Z-score [1] | composite z-score [2] | composite z-score [3] | composite z-score [4] | composite z-score [5] | composite z-score [6] | composite z-score (Sam68 (KHDRBS1)) | composite z-score [7] | composite z-score [8] | composite z-score [9] | composite z-score [10] | composite z-score [11] | composite z-score [12] | composite z-score [13] | composite z-score [14] | z-score [15] | composite z-score (Lefty1) | composite z-score [16] | z-score [17] |
| --- | --- | --- | --- | --- | --- | --- | --- | --- | --- | --- | --- | --- | --- | --- | --- | --- | --- | --- | --- | --- |
| COCCOC(=O)N1C(=O)[C@@]2(c3cc(C#CC4=CCCCC4)ccc31)[C@H](C(=O)Nc1nc3ccccc3s1)[C@H]1C(=O)O[C@H](c3ccccc3)[C@H](c3ccccc3)N1[C@@H]2c1ccccc1OCCO | 0.657 | -0.478 (inactive) | 0.757 | 0.248 | 0.188 | 1.1 | -0.123 | 1.13 | 0.367 | 1.14 | 0.772 | 1.19 | 2.14 | 0.766 | 1.38 | 0.946 | -2.18 | 1.21 | 0.845 | -1.88 (inactive) |
| CN1C(=O)C2C=CC(C(O)c3ccccc3)N(Nc3ccccc3)C2C1=O (stereo not given) | 0.761 | 0.131 (inactive) | -0.128 | -0.0543 | 0.78 | 2.45 | 0.119 | -0.0508 | -1.02 | 0.142 | 0.75 | 0.717 | 0.61 | -0.022 | -1.07 | -1.39 | -0.419 | -0.279 | 0.537 | -0.315 (inactive) |
| CC(C)c1ccc(NN2C(C(O)C(c3ccccc3)c3ccccc3)C=CC3C(=O)N(c4ccccc4)C(=O)C32)cc1 (stereo not given) | 0.933 | -0.136 (inactive) | 0.424 | 0.101 | 0.797 | 2.74 | 0.902 | 1.32 | -0.348 | 1.14 | 0.49 | 1.2 | 0.496 | 0.975 | 1.13 | 0.388 | -1.24 | 0.343 | 0.919 | -0.78 (inactive) |
| COC(=O)C(CC#Cc1ccc2c(c1)[C@]1(C(=O)N2)[C@H](C(=O)O)[C@H]2C(=O)O[C@H](c3ccccc3)[C@H](c3ccccc3)N2[C@@H]1c1ccc(O)cc1)C(=O)OC | -0.266 | -1.69 (inactive) | -0.274 | -0.181 | 0.66 | 1.07 | 0.898 | 0.661 | -0.872 | -0.417 | 1.54 | -0.133 | -0.13 | -0.422 | -0.0501 | -0.328 | -0.573 | -0.574 | -0.163 | 0.217 (inactive) |
| OC([C@@H]1CC(c2ccccc2)=NO1)[C@H]1CC(c2ccccc2)=NO1 (stereo not given in full) | 0.558 | -0.227 (inactive) | -0.0465 | -0.0859 | -0.11 | -0.262 | -0.105 | -0.285 | 0.191 | -0.363 | 0.176 | -0.236 | -0.141 | 0.0985 | 0.0914 | 0.128 | -0.0913 | 0.484 | -0.259 | -1.46 (inactive) |
| COC(=O)[C@@]1(Cc2ccccc2)[C@H]2c3cc(C(=O)N4CCCC4)n(Cc4cccc5ccccc45)c3C[C@H]2CN1C(=O)c1ccccc1 | 0.942 | 0.304 (inactive) | 1.44 | 0.707 | 0.741 | 1.54 | 0.539 | 0.621 | -0.975 | 0.308 | 2.46 | 1.17 | 0.971 | 0.51 | 0.184 | -0.0086 | 1.11 | -0.922 | 1.29 | 1.4 (inactive) |
